The source of these data is PubChem BioAssay (NCI).

The panel holds about 83,000 compounds, 20% with a hit somewhere; the sample as a whole holds those more often.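 Single-concentration screen, 48 h exposure, 96-well plates. Endpoint: percent growth. Below 10 = active.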 Values without a mark were called inactive. Activity calls are given as the source filed them.

In this experiment the test system is HL-60(TB) leukemia. Description: NCI-60 one-dose screen, 48 h (100 = growth as untreated, 0 = no growth, -100 = all killed). As to conditions: 10 µM unless noted.
Consider `C=C(C)[C@@H]1CC[C@]2(c3ncc(C)o3)CC[C@]3(C)[C@H](CC[C@@H]4[C@@](C)(CCC#N)[C@H](C(=C)C)CC[C@]43C)[C@@H]12`, for which the growth is -27.9% [100 µM] (active).
In the case of `c1cnc2nc3c(cc2c1)oc1ccccc13` it was 96.4%.
In the case of `COc1cc(OC)cc(C(=O)C[n+]2cccc3cc[nH]c32)c1` it was 99%.
The result for `C/C(=C\CCc1ccoc1)CC/C=C(\C)CCCNc1ccc(F)cc1` reads 9.6% (active); that for `CCOC(=O)c1c(-c2ccc(Cl)cc2)c(C#N)c2c(C#N)c(N)nn2c1N`, 43.4%; that for `NC(=S)N/N=C/c1ccc(OC(=O)COc2ccc(Cl)cc2)cn1`, 19.3%.
Regarding `CC(C)/C=N/NC(N)=S`, the growth is 104%.
In the case of `N#C/C(=C\c1ccccc1Cl)c1cc2ccccc2[nH]1` it was 98.8%; in that of `COC(=O)c1c(-c2ccccc2)csc1NC(=O)c1c(-c2ccccc2)noc1C`, 28.3%; in that of `Cc1ccc(S(=O)(=O)NC(=O)n2cc(-c3ccncc3)c(-c3ccc(Cl)c(O)c3)n2)cc1`, 85.1%.
The result for `COc1nc(=O)n(C2C=CC(=O)O2)cc1F` (stereo not given) reads 1.27% (active); that for `CC(=O)c1c(C)nc2ccccc2c1/C=C/c1ccc(F)cc1`, 95.6%.
In the case of `Cn1cc(-c2ccc3ncc(-c4ccc(CC(=O)Nc5cc(C(C)(C)C)no5)cc4)nc3c2)cn1` it was 40.4%.
Take `COC(=O)c1cc2cc(-c3ccc(OC)cc3)cnc2[nH]1`: the growth is -2.68% (active).
In the case of `O=[N+]([O-])c1cc(Cl)c2[nH]c3c(Cl)cc([N+](=O)[O-])cc3c2c1` it was -28.5% (active); in that of `COC(=O)[C@@H](Cc1c[nH]c2ccccc12)NC(=O)/C=C/c1ccccc1`, 0.51% (active).
The result for `N#CC(C#N)N=Nc1ccc(Cl)cc1` reads -26.8% (active); that for `COc1ccc2c(c1)CCc1c-2n[nH]c1-c1[nH]nc2c1CCc1cc(OC)ccc1-2`, 23.4%.
The result for `COc1cc(/C=C2\CN(S(=O)(=O)c3ccccc3)C/C(=C\c3cc(CN4CCCCC4)c(O)c(OC)c3)C2=O)cc(CN2CCCCC2)c1O` reads -37.6% (active).
Consider `Cc1ccc2c(C(C[N+](=O)[O-])c3ccco3)c(-c3ccccc3)[nH]c2c1` (stereo not given), for which the growth is -5.69% (active).
The result for `CC1(C)NC2=C(C(Nc3cccnc3)N1)C(c1ccc([N+](=O)[O-])cc1)C(C(=O)c1ccc(N=[N+]=[N-])cc1)O2` (stereo not given) reads 104%; that for `CCOP1(=O)CC(C)=C(Cl)C(P(=O)(O)O)C1` (stereo not given), 11.5%; that for `Brc1ccc(Nc2nc3ccccc3nc2Nc2ccc(Br)cc2)cc1`, -12.3% (active).
The result for `CC(=O)c1ccc(Cc2ccc(C(C)=O)s2)s1` reads 86.5%; that for `CN(C)c1ccc(-c2ccc3[nH]c(=O)nc(-c4ccccc4)c3c2)cn1`, 3.35% (active); that for `COc1ccc(Cn2c(SC)nc(=O)n(Cc3ccc(Cl)cc3)c2=O)cc1`, 94.2%.
In the case of `O=C1/C(=C/c2ccc(O)c(O)c2)COc2ccc(-c3ccccc3)cc21` it was -15.8% (active); in that of `CC(C)(C)n1cc(-c2ccnc(NCCCNS(=O)(=O)c3ccccc3)c2)c(-c2cccc(O)c2)n1`, 32.8%.
On to `COC(=O)[C@H](C)NC(=O)c1ccc(NC(=O)c2[nH]c(C)c(Cl)c2Cl)c(OCCN)c1`, for which the growth is 95.2%.
In the case of `Cc1ccc(/C=C(/C#N)n2nnc3ncccc32)cc1` it was 0.0853% (active); in that of `CCN(CC)CCCCCNc1cc(OC(=O)c2ccc(Cl)cc2)cc2cccnc12`, 6.96% (active).
In the case of `Cc1csc(C#Cc2cncc(O)c2)n1` it was 110%; in that of `CC(C)c1ncc(CO)n1Cc1c(Cl)cccc1Cl`, 98.7%.
`Cc1ccc(S(=O)(=O)N/N=C2\CCCc3ccccc32)cc1`: the growth is 80.4%.
The result for `Cc1cc(C)c(C(=O)OC(C)CNC2CCCCC2)c(C)c1` (stereo not given) reads 87.5%; that for `C=CC(C)(C)n1cc(C2=C(O)C(=O)C(c3cn(C(C)(C)C=C)c4ccccc34)=C(O)C2=O)c2ccccc21`, 69.4%; that for `Cc1nn2c(-c3nc4cc(Cl)c(Cl)cc4[nH]3)c(-c3ccc(F)cc3)nc2s1`, 106%.
In the case of `COc1ccc(/C(=C\c2ccc3c(c2)OCO3)C(=O)Nc2nc3ccccc3s2)cc1OC` it was 92%; in that of `O=C(CCCCCCC(=O)Nc1ccc2c(c1)/C(=C/c1ccc[nH]1)C(=O)N2)NO`, 16.5%; in that of `Clc1ccc(Nc2nnc(-c3ccc4c(c3)OCO4)o2)cc1`, 80.1%.
